Results taken from PubChem BioAssay (EPA / NIEHS).
Inconclusive results are not listed. The source made the active and inactive calls. The calls were made as follows: active = hit-call score of the fitted dose curve at least 0.9, where 1 is the maximum; inconclusive = response in the unintended direction; inactive = score below 0.9.

What follows are molecules tested against human Vitamin D Receptor (VDR), VDR (gene 7421) (UniProt P11473) (assay: ATG_VDR_TRANS: Attagene TRANS-FACTORIAL HepG2 Assay for human Vitamin D Receptor (VDR) (AID 2283022)).
Procedure, shortened: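 Transactivation by an exogenous VDR-Gal4 chimera in transiently transfected HepG2 cells was measured as reporter transcript level 24 hours after chemical treatment. RT-PCR products were analysed by capillary electrophoresis and fitted in the positive direction relative to DMSO.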

human Vitamin D Receptor (VDR), VDR (gene 7421), sequence (P11473 whole entry, looked up, the tested form may be a part): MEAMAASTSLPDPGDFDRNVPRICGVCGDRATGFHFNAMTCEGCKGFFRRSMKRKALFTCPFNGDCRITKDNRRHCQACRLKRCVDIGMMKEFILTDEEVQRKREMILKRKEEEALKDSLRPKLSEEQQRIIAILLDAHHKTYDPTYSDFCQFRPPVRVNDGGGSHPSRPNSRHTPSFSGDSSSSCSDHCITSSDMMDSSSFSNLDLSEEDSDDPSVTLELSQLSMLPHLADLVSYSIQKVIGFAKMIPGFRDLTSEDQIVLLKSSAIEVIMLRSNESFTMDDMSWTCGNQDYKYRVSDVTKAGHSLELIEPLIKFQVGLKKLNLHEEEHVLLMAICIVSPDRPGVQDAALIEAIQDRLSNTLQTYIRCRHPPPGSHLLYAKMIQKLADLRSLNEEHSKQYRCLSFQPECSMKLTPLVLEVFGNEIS

| SMILES | outcome | AC50 |
| --- | --- | --- |
| CC(C)CCOCc1ccccc1 | inactive |  |
| CCC(C)c1ccccc1 (stereo not given) | inactive |  |
| NNS(=O)(=O)c1ccc(Oc2ccc(S(=O)(=O)NN)cc2)cc1 | inactive |  |
| CC(C)(CO)COC(=O)C(C)(C)CO | inactive |  |
| CC1=CC(C)C(C=O)CC1 (stereo not given) | inactive |  |
| CC1=NN(c2ccc(S(=O)(=O)O)cc2)C(=O)C1N=Nc1ccccc1 (stereo not given) | inactive |  |
| CC1CCC(C(C)(C)S)C(=O)C1 (stereo not given) | inactive |  |
| COC(=O)CC(C)CCC=C(C)C (stereo not given) | inactive |  |
| CCCCOC(=O)C(C)CC (stereo not given) | inactive |  |
| CC(C)=NNC(N)=S | inactive |  |
| CCOC(=O)c1ccc(C)cc1 | inactive |  |
| Nc1ccc(C(=O)OCCCOC(=O)c2ccc(N)cc2)cc1 | inactive |  |
| COc1cc(O)c(C(=O)c2ccccc2)cc1S(=O)(=O)O | inactive |  |
| CCCCCCCCCCCCCCCCCCOS(=O)(=O)O |  | 119 µM (active) |
| CC(C)c1cc(C(C)C)cc(C(C)C)c1 | inactive |  |
| Cc1ccccc1CCO | inactive |  |
| CCCCC(CC)COC(=O)/C=C/c1ccc(OC)cc1 (stereo not given) | inactive |  |
| CC(=O)C(C)C | inactive |  |

| SMILES | outcome | AC50 |
| --- | --- | --- |
| O=C(C=Cc1ccccc1)OCCc1ccccc1 | inactive |  |
| CC(C)(C)C1CCC(=O)CC1 | inactive |  |
| Cc1cccc(C(C)(C)C)c1O | inactive |  |
| C[Si](C)(C)N[Si](C)(C)C | inactive |  |
| CC(C)(CO)C(O)C(=O)NCCCO (stereo not given) | inactive |  |
| CC(C)OC(=O)c1ccccc1 | inactive |  |
| CC(=O)/C=C/C1C(C)=CCCC1(C)C (stereo not given) | inactive |  |
| CCCCOCCOCCOC(C)=O | inactive |  |
| C=CC(=O)O[C@H]1C[C@@H]2CC[C@@]1(C)C2(C)C | inactive |  |
| C=CC(=O)OCCCCCCCCCC | inactive |  |
| CCCCOCC(C)O (stereo not given) | inactive |  |
| CCOB(OCC)OCC | inactive |  |
| CCC[Si](OC)(OC)OC | inactive |  |
| C=C[Si](OCCOC)(OCCOC)OCCOC | inactive |  |
| C=CC(C)(CCC=C(C)C)OC(=O)C=Cc1ccccc1 (stereo not given) | inactive |  |
| CCCCCC[C@@H](O)C/C=C\CCCCCCCC(=O)OCC(O)CO (stereo not given in full) | inactive |  |
| COc1ccc(-c2coc3cc(O)cc(O)c3c2=O)cc1 | inactive |  |
